{"source": "the supplement of paper PMC3334620", "note": "Over roughly 33,000 sequences, “E-score (-0.5 to 0.5)” has its median near -0.013; the highest 2% begin near 0.3. Shown is part of a subset that was picked to be rich in the highest values."}
{"target": "T1, Msn1 (UniProt P22148)", "T1 sequence": "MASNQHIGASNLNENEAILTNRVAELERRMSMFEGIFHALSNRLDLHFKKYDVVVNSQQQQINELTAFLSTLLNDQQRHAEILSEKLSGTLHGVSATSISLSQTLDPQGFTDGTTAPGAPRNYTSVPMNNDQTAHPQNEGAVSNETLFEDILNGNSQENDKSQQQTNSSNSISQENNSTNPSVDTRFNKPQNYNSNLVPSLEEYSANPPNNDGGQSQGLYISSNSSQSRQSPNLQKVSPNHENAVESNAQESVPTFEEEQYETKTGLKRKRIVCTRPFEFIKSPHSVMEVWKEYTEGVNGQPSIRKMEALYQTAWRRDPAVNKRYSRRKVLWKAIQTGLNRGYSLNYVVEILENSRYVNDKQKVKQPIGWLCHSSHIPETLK", "assay": "PBM E-score (8-mer binding enrichment) (E-score (-0.5 to 0.5)); higher = stronger / more preferred TF binding", "settings": "protein concentration: 200 nM; construct: GST-full length", "procedure": "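Universal 'all 10-mer' protein binding microarrays (Agilent AMADID 015681) probed with GST-tagged S. cerevisiae TFs (full-length or DBD) made by in vitro transcription/translation (PURExpress), about 100-200 nM. Bound TF was detected with fluorescent anti-GST. Each ungapped 8-mer (which stands for itself and its reverse complement) is scored by the PBM enrichment score (E-score), a modified Wilcoxon-Mann-Whitney statistic from -0.5 to +0.5, computed with the Universal PBM Analysis Suite. Scale: above 0.35 generally sequence-specific binding.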"}
{"sequence": "AGAGGTAG", "PBM E-score": -0.163}
{"sequence": "CAACCATG", "PBM E-score": 0.0589}
{"sequence": "AAGCGCTT", "PBM E-score": 0.312}
{"sequence": "CGGACATA", "PBM E-score": 0.469}
{"sequence": "AACATGTT", "PBM E-score": -0.0343}
{"sequence": "CTCCGAGA", "PBM E-score": 0.152}
{"sequence": "CTCTACGA", "PBM E-score": 0.0394}
{"sequence": "ACGGACCA", "PBM E-score": 0.0706}
{"sequence": "CGAGACAA", "PBM E-score": 0.365}
{"sequence": "ACGTCCTA", "PBM E-score": 0.354}
{"sequence": "CTGTACCC", "PBM E-score": -0.0861}
{"sequence": "CAGAGACA", "PBM E-score": 0.204}
{"sequence": "CAGACACA", "PBM E-score": 0.28}
{"sequence": "ACTCTCCA", "PBM E-score": -0.0814}
{"sequence": "CCAGGTGC", "PBM E-score": -0.205}
{"sequence": "ATAGGACA", "PBM E-score": 0.457}
{"sequence": "ATTACAAT", "PBM E-score": 0.155}
{"sequence": "AGACACAC", "PBM E-score": 0.133}
{"sequence": "GTAGCGCA", "PBM E-score": -0.107}
{"sequence": "CTCGAACC", "PBM E-score": -0.0331}
{"sequence": "CCGAGACA", "PBM E-score": 0.319}
{"sequence": "CTGGTCGC", "PBM E-score": -0.0171}
{"sequence": "GTGTCCCA", "PBM E-score": 0.439}
{"sequence": "GACACACC", "PBM E-score": 0.235}
{"sequence": "AAGCTGCG", "PBM E-score": 0.00828}
{"sequence": "CCGAGACC", "PBM E-score": -0.0572}
{"sequence": "GAGGGACC", "PBM E-score": -0.268}
{"sequence": "GATGGACA", "PBM E-score": 0.443}
{"sequence": "ACTGACCT", "PBM E-score": -0.063}
{"sequence": "AATTCAGG", "PBM E-score": 0.109}
{"sequence": "ACGCAAGA", "PBM E-score": 0.0419}
{"sequence": "AAAATTCA", "PBM E-score": 0.308}
{"sequence": "ATAGGTAC", "PBM E-score": 0.199}
{"sequence": "ACGCGCGC", "PBM E-score": 0.196}
{"sequence": "ACTGGACA", "PBM E-score": 0.374}
{"sequence": "ACGGACAG", "PBM E-score": 0.175}
{"sequence": "AGAGGTCG", "PBM E-score": -0.105}
{"sequence": "TACATGGA", "PBM E-score": 0.193}
{"sequence": "AGGACACT", "PBM E-score": 0.358}
{"sequence": "ATTGTTAA", "PBM E-score": 0.0881}
{"sequence": "GAACATCC", "PBM E-score": 0.162}
{"sequence": "TGATGACA", "PBM E-score": 0.299}
{"sequence": "TCAGACAA", "PBM E-score": 0.367}
{"sequence": "TCAGGAAA", "PBM E-score": 0.0903}
{"sequence": "CAAGAAAG", "PBM E-score": 0.0067}
{"sequence": "CTTGAGAC", "PBM E-score": 0.0475}
{"sequence": "TAGACAAA", "PBM E-score": 0.446}
{"sequence": "TCGGACCA", "PBM E-score": 0.12}
{"sequence": "TACAAATA", "PBM E-score": 0.281}
{"sequence": "AACTTTGA", "PBM E-score": 0.12}
{"sequence": "CTACAAAC", "PBM E-score": -0.0616}
{"sequence": "AGATGCGA", "PBM E-score": 0.0645}
{"sequence": "CCCGTAAG", "PBM E-score": -0.117}
{"sequence": "CGAATAAC", "PBM E-score": 0.0021}
{"sequence": "AGACAAGC", "PBM E-score": 0.307}
{"sequence": "ACTTTTGA", "PBM E-score": 0.208}
{"sequence": "AAAGACCG", "PBM E-score": 0.0194}
{"sequence": "CTTTGCTA", "PBM E-score": -0.0573}
{"sequence": "ACGTTGCC", "PBM E-score": -0.241}
{"sequence": "CTCTATGC", "PBM E-score": -0.0926}
{"sequence": "CAGCACAG", "PBM E-score": 0.00522}
{"sequence": "AAATGACA", "PBM E-score": 0.278}
{"sequence": "AAGACAGA", "PBM E-score": 0.216}
{"sequence": "AGCACATG", "PBM E-score": -0.0192}
{"sequence": "CGGATGTA", "PBM E-score": 0.0259}
{"sequence": "CCCTCTAC", "PBM E-score": -0.204}
{"sequence": "AATGTCTC", "PBM E-score": 0.463}
{"sequence": "ACGAAGCT", "PBM E-score": -0.0736}
{"sequence": "GAGTCTCA", "PBM E-score": 0.00041}
{"sequence": "GAACCGCA", "PBM E-score": 0.0554}
{"sequence": "GTGGGACA", "PBM E-score": 0.455}
{"sequence": "TGCGACAA", "PBM E-score": 0.338}
{"sequence": "AAATGTGT", "PBM E-score": 0.292}
{"sequence": "ATCCTATG", "PBM E-score": -0.0491}
{"sequence": "ATGACAGA", "PBM E-score": 0.137}
{"sequence": "ATTAATTA", "PBM E-score": 0.0938}
{"sequence": "ATAGAGCG", "PBM E-score": -0.0637}
{"sequence": "ACGGTTCT", "PBM E-score": -0.0415}
{"sequence": "GGACAGAC", "PBM E-score": 0.375}
{"sequence": "GGCAGACA", "PBM E-score": 0.079}
{"sequence": "GTAAAGTA", "PBM E-score": 0.0255}
{"sequence": "ACACTAAC", "PBM E-score": 0.119}
{"sequence": "CCTGCGGA", "PBM E-score": 0.00937}
{"sequence": "CGCCAAGA", "PBM E-score": -0.142}
{"sequence": "CCGGACAC", "PBM E-score": 0.288}
{"sequence": "CCTTTCGC", "PBM E-score": -0.146}
{"sequence": "GCTTGTCC", "PBM E-score": 0.454}
{"sequence": "AAGTGATA", "PBM E-score": -0.052}
{"sequence": "AACACATG", "PBM E-score": 0.07}
{"sequence": "AACAAAAG", "PBM E-score": 0.101}
{"sequence": "GACATTGC", "PBM E-score": 0.434}
{"sequence": "CTATGAGA", "PBM E-score": -0.0425}
{"sequence": "GATAGGCA", "PBM E-score": -0.0844}
{"sequence": "ATATTGCC", "PBM E-score": 0.0437}
{"sequence": "AGCCTCAC", "PBM E-score": -0.223}
{"sequence": "AGAGTCCT", "PBM E-score": -0.0894}
{"sequence": "AATCTGGG", "PBM E-score": -0.203}
{"sequence": "AACATGTG", "PBM E-score": 0.0694}
{"sequence": "CCGTCCAG", "PBM E-score": -0.00159}
{"sequence": "ACAACGGA", "PBM E-score": 0.304}
{"sequence": "CAACCAGC", "PBM E-score": -0.114}
